Data from PubChem BioAssay AID362 (NMMLSC, 2006).
Among all 4,300 compounds or so, about 60 (1%) were called active. The entries come from a sample that favours actives as a whole. Values without a mark were called inactive.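 The calls were made as follows: active = inhibition of labelled peptide binding to the formyl peptide receptor of at least 65%; inactive = the rest.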

Molecular target: fMet-Leu-Phe receptor (Homo sapiens) (UniProt P21462)
Assay: FPR binders displacing fluorescent formyl peptide, primary screen, U937-FPR cells, fMLFK-FITC, flow cytometry (AID 362);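 as to inhibition: plate controls were buffer control wells for no effect and unlabeled fMLFF blocking peptide for full effect; higher means less cell fluorescence so more probe displaced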
Details: fMLFK-FITC displacement; stronger effect = higher value, concentration not given here

Sequence of fMet-Leu-Phe receptor (Homo sapiens) (P21462 whole entry, looked up): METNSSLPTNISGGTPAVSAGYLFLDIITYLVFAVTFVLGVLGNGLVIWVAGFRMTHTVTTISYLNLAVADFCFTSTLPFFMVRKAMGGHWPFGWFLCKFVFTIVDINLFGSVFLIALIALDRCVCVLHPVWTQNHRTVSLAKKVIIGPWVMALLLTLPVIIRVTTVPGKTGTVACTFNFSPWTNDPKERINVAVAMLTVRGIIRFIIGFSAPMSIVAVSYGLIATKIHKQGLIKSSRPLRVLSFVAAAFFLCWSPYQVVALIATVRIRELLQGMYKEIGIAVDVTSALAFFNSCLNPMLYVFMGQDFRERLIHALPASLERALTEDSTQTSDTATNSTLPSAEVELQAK

| Compound | inhibition |
| --- | --- |
| O=C(CSc1nc(-c2ccccc2)nc2c1CCCC2)N1CCOCC1 | inactive |
| CCOC(=O)c1cc2c(=O)n3ccccc3nc2n(CC(C)C)c1=NC(=O)c1ccc(C(F)(F)F)cc1 | inactive |
| CC1(C)CC(=O)C(C(C2=C(O)CC(C)(C)CC2=O)c2cccc(O)c2O)C(=O)C1 (centres undefined) | 57% |
| O=C(O)CSc1nc(-c2ccccc2)nc2c1CCCC2 | inactive |
| CCCc1cc(=O)oc2cc(OC(C)=O)cc(OC(C)=O)c12 | 77.3% (active) |
| COc1ccccc1C1/C(=C(\O)c2ccc(F)cc2)C(=O)C(=O)N1CCCCCC(=O)O (centres undefined) | 11.2% |
| CCOC(=O)c1cnc2cc(Cl)c(OC)cc2c1NCCC1=CCCCC1 | 0.9% |
| CCCCCCc1cc2c3c(c(=O)oc2cc1OCC(C)=O)CCC3 | 5.4% |
| COC(=O)C1C(=O)C2=C(CC1C)NC(C)=C(C(=O)OCCOC(C)C)C2c1ccc(F)cc1 (centres undefined) | 14.3% |
| CCCOC(=O)c1c(NC(=O)C2C3C=CC(C3)C2C(=O)O)sc2c1CCCC2 (centres undefined) | inactive |
| CCOc1cc(C2C(C(=O)OC3CCCCCC3)=C(C)NC3=C2C(=O)CC(C)(C)C3)cc([N+](=O)[O-])c1O (centres undefined) | 40.2% |
| CCCOc1ccc(C2NC(=O)NC(C)=C2C(=O)OCC(C)CCC)cc1 (centres undefined) | inactive |
| N#CC1=C(SCC(=O)Nc2ccc(Br)cc2)NC(=O)C(C#N)C12CCCCC2 (centres undefined) | 79.2% (active) |
| O=c1oc2cc(O)ccc2c2c1CCCC2 | inactive |
| COc1cc(C2C(C(=O)OC3CCCC3)=C(C)NC3=C2C(=O)CC(c2ccc(Cl)cc2)C3)ccc1OC(C)=O (centres undefined) | 8.8% |
| CC(C)c1nnc(NC(=O)C(C(C)C)N2C(=O)c3ccccc3C2=O)s1 (centres undefined) | 36.6% |
| COc1ccc(C2/C(=C(/O)c3ccc(C)cc3)C(=O)C(=O)N2CC(C)C)c(OC)c1 (centres undefined) | 52.9% |
| CCCOC(=O)c1c(NC(=O)C2CCCCC2C(=O)O)sc2c1CCC(C)C2 (centres undefined) | 23.4% |
| Cc1sc(NC(=O)C2CCCCC2C(=O)O)c(C(N)=O)c1-c1ccc(C(C)(C)C)cc1 (centres undefined) | 70.2% (active) |
| CCOC(=O)Oc1ccc2c(=O)c(Oc3cccc(C)c3)c(C(F)(F)F)oc2c1 | inactive |
| COc1ccc2nc(NC(=O)C(NS(=O)(=O)c3ccc4c(c3)CCN4C(C)=O)C(C)C)sc2c1 (centres undefined) | inactive |

| Compound | inhibition |
| --- | --- |
| CC1(C)CC(=O)C2=C(C1)OC(N)=C(C#N)C2c1ccc(Cl)cc1 (centres undefined) | 7.6% |
| CCOC(=O)c1c(NC(=O)C2C3C=CC(C3)C2C(=O)O)sc2c1CCCCCC2 (centres undefined) | 16.4% |
| O=C(COc1ccc(Cl)cc1)Oc1ccc2c3c(c(=O)oc2c1)CCC3 | 29.6% |
| CCOC(=O)C(O)(c1ccc(N(CC)C(=O)c2cccc(F)c2)cc1)C(F)(F)F (centres undefined) | 27.9% |
| CCCOc1ccc(C(=O)CCNC(C(=O)O)C(C)C)cc1 (centres undefined) | inactive |
| CC(=O)Oc1ccc2c(=O)c(Oc3ccccc3)c(C(F)(F)F)oc2c1 | 97.6% (active) |
| COc1ccc(OC)c(NC(=O)C(C(C)C)N2C(=O)c3ccccc3C2=O)c1 (centres undefined) | 27.7% |
| COC(=O)c1c(-c2cccc(C)c2)csc1NC(=O)C1CCCCC1C(=O)O (centres undefined) | 68.9% (active) |
| COc1ccc(OC)c(C2/C(=C(/O)c3ccc(C)cc3)C(=O)C(=O)N2CC(C)C)c1 (centres undefined) | 86.7% (active) |
| CCOC(=O)c1c(NC(=O)C2CCCCC2C(=O)O)sc(C)c1-c1ccc(C(C)(C)C)cc1 (centres undefined) | 29.4% |
| CCCOCCOC(=O)C1=C(C)NC2=C(C(=O)C(C(=O)OC)C(C)C2)C1c1ccc(N(C)C)cc1 (centres undefined) | 78.6% (active) |
| COc1cc2c(C(=O)N(C)c3cccc(C(F)(F)F)c3)cn(CC(C)C)c(=O)c2cc1OC | inactive |
| CCOCCOC(=O)C1=C(C)NC2=C(C(=O)C(C(=O)OC)C(C)C2)C1c1ccc(OC)c(O)c1 (centres undefined) | 23.5% |
| O=C(CSc1nc2ccccc2c(=O)n1CC1CCC(C(=O)NCc2ccco2)CC1)NCCC1=CCCCC1 (centres undefined) | 7.9% |
| CCOCCOC(=O)C1=C(C)NC2=C(C(=O)C(C(=O)OC)C(C)C2)C1c1ccc(N(C)C)cc1 (centres undefined) | 31.5% |
| Cc1cc(C)c(S(=O)(=O)NCC2CCC(C(=O)NCC3CCCO3)CC2)c(C)c1 (centres undefined) | inactive |
| CCOC(=O)c1c(NC(=O)C2CCCCC2C(=O)O)sc(C)c1-c1ccc(F)cc1 (centres undefined) | 57.3% |
| CC(C)C(C(=O)O)N1C(=O)/C(=C/c2ccccn2)SC1=S (centres undefined) | 90.2% (active) |
| CCN(C(=O)c1ccc(F)cc1)c1ccc(C(O)(C(=O)OC)C(F)(F)F)cc1 (centres undefined) | inactive |
| O=C(CCCN1C(=O)c2cccc3cccc(c23)C1=O)N1CCC(CN2C(=O)c3cccc4cccc(c34)C2=O)CC1 | inactive |
| COc1cccc(C(=O)Oc2ccc(C3C4=C(CC(C)(C)CC4=O)OC4=C3C(=O)CC(C)(C)C4)cc2OC)c1 | inactive |

| Compound | inhibition |
| --- | --- |
| CC1(C)CC(=O)C2=C(C1)Nc1[nH]n(-c3ccccc3)c(=O)c1C2c1ccc(F)cc1 (centres undefined) | 47.8% |
| CCCCCCc1cc2c3c(c(=O)oc2cc1OCC(=O)O)CCCC3 | 47.7% |
| CCOC(=O)c1c(NC(=O)C2C3CCC(C3)C2C(=O)O)sc(C)c1-c1ccc(Cl)cc1 (centres undefined) | 45.9% |
| COC(=O)c1c(-c2ccccc2)csc1NC(=O)C1CCCCC1C(=O)O (centres undefined) | inactive |
| CCOc1cc(C2C(C(=O)OC3CCCC3)=C(C)NC3=C2C(=O)C(C(=O)OC)C(C)C3)ccc1O (centres undefined) | 15.5% |
| Cc1ccc(C2C3=C(CC(C)(C)CC3=O)Nc3[nH]n(-c4ccccc4)c(=O)c32)cc1 (centres undefined) | 65.6% (active) |
| COc1cc(C2C(C(=O)OC3CCCCCC3)=C(C)NC3=C2C(=O)CCC3)cc([N+](=O)[O-])c1O (centres undefined) | 69.7% (active) |
| CCSCCOC(=O)C1=C(C)NC2=C(C(=O)C(C(=O)OC)C(C)C2)C1c1cccc(F)c1 (centres undefined) | 5.8% |
| O=C(NCCCN1CCC(Cc2ccccc2)CC1)C1CCC(CNS(=O)(=O)c2ccccc2)CC1 (centres undefined) | inactive |
| CCc1cc(=O)oc2cc(OCC(=O)OC)c(Cl)cc12 | inactive |
| CC1(C)CC(=O)C2=C(C1)Nc1ncnn1C2c1cccc([N+](=O)[O-])c1 (centres undefined) | inactive |
| CNC(=O)C1CCC(CNS(=O)(=O)c2ccc(NC(C)=O)cc2)CC1 (centres undefined) | inactive |
| COc1ccc(C2/C(=C(\O)c3ccc(F)cc3)C(=O)C(=O)N2CCCCCC(=O)O)c(OC)c1 (centres undefined) | 23.3% |
| CCCOC(=O)c1c(NC(=O)C2CCCCC2C(=O)O)sc(C)c1-c1ccc(F)cc1 (centres undefined) | 17.2% |
| CCCc1cc2c(=O)c(-c3nc(C)cs3)c(C)oc2cc1OC(C)=O | 72.7% (active) |
| CCCc1cc(-c2n[nH]c(C)c2-c2ccc(C(=O)OCC)o2)c(O)cc1O | 10.6% |
| COC(=O)CC/C(O)=C1\C(=O)CC(C)(C)CC1=NCCc1ccc(OC)c(OC)c1 | 3.2% |
| CC(=O)N1CCc2cc(S(=O)(=O)NC(C(=O)Nc3ccccn3)C(C)C)ccc21 (centres undefined) | inactive |
| CCOC(=O)C1CCC(CN(Cc2ccccc2C)S(=O)(=O)c2cccc(C(F)(F)F)c2)CC1 (centres undefined) | inactive |
| CCOc1ccc(CCNC(=O)c2cn(CC(C)C)c(=O)c3cc(OC)c(OC)cc23)cc1OCC | inactive |
| COCCOC(=O)C1=C(C)NC2=C(C(=O)C(C(=O)OC)C(C)C2)C1c1ccc(OC)cc1 (centres undefined) | 16.7% |

| Compound | inhibition |
| --- | --- |
| CCCc1cc(=O)oc2cc(OCC(=O)OCC)cc(OCC(=O)OCC)c12 | inactive |
| CC1(C)CC(=O)C2=C(C1)c1c(ccc3ccccc13)NC2c1cc([N+](=O)[O-])ccc1N1CCOCC1 (centres undefined) | 71.9% (active) |
| CCOc1cc(C2C3=C(CC(C)(C)CC3=O)OC3=C2C(=O)CC(C)(C)C3)ccc1OC(=O)c1cccc(OC)c1 | inactive |
| COc1cc(C2C(C(=O)OC3CCCCC3)=C(C)NC3=C2C(=O)CC(c2ccc(Cl)cc2)C3)ccc1OC(C)=O (centres undefined) | 7% |
| COC(=O)c1c(-c2ccc(C)c(C)c2)csc1NC(=O)C1CCCCC1C(=O)O (centres undefined) | 22.4% |
| CCOC(=O)Oc1ccc2c(=O)c(-c3ccccc3OC)c(C(F)(F)F)oc2c1 | 36.6% |
| CCCCCC(=O)Oc1cccc(N2C(=O)C3C4CCC(C4)C3C2=O)c1 (centres undefined) | inactive |
| CC1(C)CC(=O)C(C(c2cccc([N+](=O)[O-])c2)C2C(=O)CC(C)(C)CC2=O)C(=O)C1 | 78.4% (active) |
| CC1(C)CC(=O)C(C(c2ccc(Br)cc2)C2C(=O)CC(C)(C)CC2=O)C(=O)C1 | 74.7% (active) |
| N#CC1=C(SCC(=O)Nc2ccc(Cl)cc2)NC(=O)C(C#N)C12CCCCC2 (centres undefined) | 52.1% |
| O=S(=O)(NC1CCCCCCC1)c1cccc2nsnc12 | inactive |
| Cc1sc2ncn(CC(=O)NCc3cccnc3)c(=O)c2c1S(=O)(=O)N1CCC(C)CC1 | inactive |
| CCN(CC)CC(=O)N1CCCc2c1c(=O)oc1ccc(OC(C)=O)cc21 | inactive |
| CCOc1ccc(C2C(C(=O)OC(C)C)=C(C)NC3=C2C(=O)C(C(=O)OC)C(C)C3)cc1 (centres undefined) | 13.6% |
| COc1ccc(C(C2C(=O)CC(C)(C)CC2=O)C2C(=O)CC(C)(C)CC2=O)cc1COCC(F)(F)F | 34.1% |
| CC(C)(C)c1cc(NS(=O)(=O)c2ccc([N+](=O)[O-])cc2)cc(C(C)(C)C)c1O | 68% (active) |
| COc1cc(C2C(C(=O)OC3CCCCC3)=C(C)NC3=C2C(=O)CCC3)cc(Cl)c1O (centres undefined) | 24.3% |
| CC(C)CC(C(=O)OCC(=O)c1ccc(Cl)cc1)N1C(=O)c2ccccc2C1=O (centres undefined) | inactive |
| CCCCCOC(=O)c1cccc(N2C(=O)C3C4CCC(C4)C3C2=O)c1 (centres undefined) | inactive |
| COc1ccc(C(=O)COC(=O)C(CC(C)C)N2C(=O)c3ccccc3C2=O)cc1 (centres undefined) | inactive |
| COc1ccc(N2C3=C(C(=O)CC(C)(C)C3)C(c3ccc(F)cc3)C3=C2CC(C)(C)CC3=O)c(OC)c1 | inactive |
